Test [1] concerns the target Protein translocase subunit SecA (Escherichia coli (strain K12)) (UniProt P10408). In words: Assay to Identify E. coli SecA ATPase Inhibitors. Format: functional. Further details: scale not given: direction of the effect not stated beside the values. As to conditions: 30 µM.
Test [2] concerns the target T1, Ubiquitin-activating enzyme e1, putative (Leishmania donovani (strain BPK282A1)) (UniProt E9BSI1).
T1 sequence (whole entry): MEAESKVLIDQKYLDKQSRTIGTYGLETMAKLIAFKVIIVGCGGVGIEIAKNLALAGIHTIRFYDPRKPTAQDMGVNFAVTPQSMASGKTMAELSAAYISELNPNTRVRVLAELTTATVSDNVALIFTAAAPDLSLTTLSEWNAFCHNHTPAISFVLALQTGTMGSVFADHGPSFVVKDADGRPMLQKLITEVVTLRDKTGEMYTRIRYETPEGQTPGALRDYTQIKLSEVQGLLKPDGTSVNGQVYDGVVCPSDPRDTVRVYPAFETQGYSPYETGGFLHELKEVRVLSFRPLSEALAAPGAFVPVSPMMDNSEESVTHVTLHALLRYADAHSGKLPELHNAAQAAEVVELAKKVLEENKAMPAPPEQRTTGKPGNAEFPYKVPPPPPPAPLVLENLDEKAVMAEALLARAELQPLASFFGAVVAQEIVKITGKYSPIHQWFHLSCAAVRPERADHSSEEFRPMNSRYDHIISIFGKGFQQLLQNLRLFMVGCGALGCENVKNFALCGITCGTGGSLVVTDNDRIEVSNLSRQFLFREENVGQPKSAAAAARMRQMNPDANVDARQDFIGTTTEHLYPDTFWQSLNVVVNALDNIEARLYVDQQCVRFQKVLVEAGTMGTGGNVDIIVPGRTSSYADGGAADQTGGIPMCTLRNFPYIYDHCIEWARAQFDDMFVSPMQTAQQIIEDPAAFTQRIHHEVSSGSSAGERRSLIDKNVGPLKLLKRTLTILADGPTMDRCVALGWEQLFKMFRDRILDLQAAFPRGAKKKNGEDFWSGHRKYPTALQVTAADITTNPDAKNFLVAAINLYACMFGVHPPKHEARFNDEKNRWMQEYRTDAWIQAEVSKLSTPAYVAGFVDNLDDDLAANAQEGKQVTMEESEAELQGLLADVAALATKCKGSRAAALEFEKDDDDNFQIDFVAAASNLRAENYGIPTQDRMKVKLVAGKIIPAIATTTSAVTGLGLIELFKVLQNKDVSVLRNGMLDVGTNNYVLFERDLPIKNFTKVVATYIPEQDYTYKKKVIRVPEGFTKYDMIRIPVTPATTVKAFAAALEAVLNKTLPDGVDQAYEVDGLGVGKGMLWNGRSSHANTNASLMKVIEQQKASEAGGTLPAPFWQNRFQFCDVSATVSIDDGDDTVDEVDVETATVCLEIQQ
In words: Leishmania donovani Ubiquitin Activating Enzyme (LdE1). Format: functional. Details: scale not given: direction of the effect not stated beside the values. As to conditions: 30 µM.

Test [3] has as its target AMP-activated protein kinase, AMPK (Homo sapiens) (UniProt P54646+O43741+P54619+Q9UGJ0+Q9Y478+Q13131+Q9UGI9). In words: AMP-dependent Kinase enzyme assay. An in vitro enzyme assay that detects ADP turnover that is directly proportional to AMPK activity. This uses naive AMPK that is activated during the assay with MK-8722. Format: functional. Further details: scale not given: direction of the effect not stated beside the values. As to conditions: 30 µM.

Test [4] has as its target Sialic acid-binding Ig-like lectin 9 (Homo sapiens) (UniProt Q9Y336). In words: Hs-Siglec9 ALPHAscreen SOP 20170721. Further details: scale not given: direction of the effect not stated beside the values. As to conditions: 10 µM. (In general: In Alpha technology, singlet oxygen from a donor bead excites a nearby acceptor bead.)
The subject of test [5] is Trypanosoma cruzi. In words: Trypanosoma cruzi phosphomannomutase and mannose-1-phosphate guanylyltransferase assay. Format: functional. Further details: scale not given: direction of the effect not stated beside the values. As to conditions: 10 µM.
The target of test [6] is T2, Arginase-2, mitochondrial (Homo sapiens) (UniProt P78540).
T2 sequence (whole entry): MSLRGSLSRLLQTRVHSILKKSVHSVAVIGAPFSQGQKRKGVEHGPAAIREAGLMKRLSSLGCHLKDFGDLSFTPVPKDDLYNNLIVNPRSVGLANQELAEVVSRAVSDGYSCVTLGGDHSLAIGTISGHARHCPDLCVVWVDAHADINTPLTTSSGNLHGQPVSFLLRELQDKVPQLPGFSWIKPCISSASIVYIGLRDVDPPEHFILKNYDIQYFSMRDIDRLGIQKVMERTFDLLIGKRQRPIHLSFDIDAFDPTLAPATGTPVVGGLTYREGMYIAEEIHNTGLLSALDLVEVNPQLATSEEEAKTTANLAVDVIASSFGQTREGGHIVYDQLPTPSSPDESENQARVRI
Briefly: in vitro enzyme assay to detect the production of urea directly proportional to the activity of Arginase II. Further details: scale not given: in the data most compounds retested in dose-response had high values. Format: functional.

For test [7], the target named is T3, Proteasome subunit beta (Trypanosoma cruzi) (UniProt O96673).
T3 sequence (whole entry): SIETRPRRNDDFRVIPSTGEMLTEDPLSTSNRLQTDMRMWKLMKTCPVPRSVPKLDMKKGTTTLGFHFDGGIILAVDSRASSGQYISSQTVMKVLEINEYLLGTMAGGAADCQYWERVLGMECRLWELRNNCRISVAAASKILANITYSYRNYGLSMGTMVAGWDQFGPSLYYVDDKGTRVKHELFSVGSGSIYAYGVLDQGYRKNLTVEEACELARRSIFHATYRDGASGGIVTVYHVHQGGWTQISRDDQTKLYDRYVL
In words: Trypanosoma cruzi proteasome chymotrypsin-like activity (TcProtChymo) assay. Further details: scale not given: in the data most compounds retested in dose-response had high values. Format: functional. As to conditions: 9.37 µM.

The species named for test [8] is Homo sapiens. Briefly: To identify inhibition of the IFN signalling (Jak-Stat) pathway via expression of an eGFP reporter gene under the control of an IFN-stimulated response element (ISRE) containing MxA promoter. Format: functional. Further details: scale not given: direction of the effect not stated beside the values. As to conditions: 30 µM.
Test [9] has as its target T4, Tyrosyl-tRNA synthetase, putative (Trypanosoma cruzi (strain CL Brener)) (UniProt Q4DSP6).
T4 sequence (whole entry): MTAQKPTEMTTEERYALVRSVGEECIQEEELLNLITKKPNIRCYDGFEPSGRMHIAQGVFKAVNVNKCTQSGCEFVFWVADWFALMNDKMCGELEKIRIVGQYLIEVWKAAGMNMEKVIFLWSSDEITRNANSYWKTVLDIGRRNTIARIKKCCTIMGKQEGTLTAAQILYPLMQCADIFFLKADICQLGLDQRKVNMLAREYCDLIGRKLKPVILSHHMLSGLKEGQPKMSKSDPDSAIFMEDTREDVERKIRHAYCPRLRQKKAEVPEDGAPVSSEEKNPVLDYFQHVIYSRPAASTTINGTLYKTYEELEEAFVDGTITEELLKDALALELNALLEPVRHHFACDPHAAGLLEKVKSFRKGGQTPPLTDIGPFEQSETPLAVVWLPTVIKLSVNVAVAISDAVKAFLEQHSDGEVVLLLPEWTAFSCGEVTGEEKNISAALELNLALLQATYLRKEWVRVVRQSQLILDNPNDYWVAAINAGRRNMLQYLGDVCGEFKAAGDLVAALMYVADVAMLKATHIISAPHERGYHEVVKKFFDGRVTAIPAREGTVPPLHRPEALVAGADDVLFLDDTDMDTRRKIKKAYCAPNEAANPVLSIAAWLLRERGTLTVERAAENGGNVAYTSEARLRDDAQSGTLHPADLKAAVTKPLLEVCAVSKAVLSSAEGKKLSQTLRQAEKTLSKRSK
In words: Trypanosoma cruzi tyrosyl tRNA synthetase (TcYRS) _High Tyrosine SOP. Format: functional. Details: scale not given: in the data most compounds retested in dose-response had high values. As to conditions: 30 µM.

Test [10] has as its target T4, Tyrosyl-tRNA synthetase, putative (Trypanosoma cruzi (strain CL Brener)). In words: Trypanosoma cruzi tyrosyl tRNA synthetase (TcYRS) SOP. Format: functional. Details: scale not given: direction of the effect not stated beside the values. As to conditions: 30 µM.
Test [11] addresses Chromo domain-containing protein 1 (Saccharomyces cerevisiae (strain ATCC 204508 / S288c) (Baker's yeast)) (UniProt P32657). In words: ScCHD-1 Enzyme Inhibition Assay. Format: functional. Details: scale not given: in the data most compounds retested in dose-response had high values. As to conditions: 30 µM.
For test [12], the target named is T5, Methionyl-tRNA synthetase, putative (Leishmania donovani (strain BPK282A1)) (UniProt E9BF75).
T5 sequence (whole entry): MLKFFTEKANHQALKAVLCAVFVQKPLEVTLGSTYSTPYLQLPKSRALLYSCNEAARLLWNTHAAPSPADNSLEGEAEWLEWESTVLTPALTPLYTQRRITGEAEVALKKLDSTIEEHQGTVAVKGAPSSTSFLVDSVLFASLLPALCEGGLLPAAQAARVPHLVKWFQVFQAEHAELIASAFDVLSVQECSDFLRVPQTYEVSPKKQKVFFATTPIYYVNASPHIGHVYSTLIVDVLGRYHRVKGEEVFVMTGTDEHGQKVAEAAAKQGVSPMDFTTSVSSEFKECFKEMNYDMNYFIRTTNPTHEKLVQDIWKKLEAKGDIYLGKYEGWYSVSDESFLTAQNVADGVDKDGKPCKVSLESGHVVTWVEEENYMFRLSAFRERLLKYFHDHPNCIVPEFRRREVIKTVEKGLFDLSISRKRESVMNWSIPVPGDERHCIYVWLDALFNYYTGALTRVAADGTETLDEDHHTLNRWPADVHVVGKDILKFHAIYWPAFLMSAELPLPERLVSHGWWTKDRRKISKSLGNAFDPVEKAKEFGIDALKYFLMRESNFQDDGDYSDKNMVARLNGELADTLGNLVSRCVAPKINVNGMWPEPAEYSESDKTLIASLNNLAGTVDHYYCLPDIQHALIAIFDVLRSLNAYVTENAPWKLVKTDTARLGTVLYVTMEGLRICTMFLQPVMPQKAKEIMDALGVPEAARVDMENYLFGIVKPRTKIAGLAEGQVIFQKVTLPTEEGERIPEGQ
Briefly: Leishmania donovani Methionine tRNA synthetase (LdMetRS):v7. Dose response assay. Format: functional. Further details: conc 80 nM, time 150 minutes.

Experimental findings from ChEMBL document CHEMBL3988442, “University of Dundee, Small-Polar-MMV Screening Library” (2021) are described below.

The structures appear in SMILES notation. For part of these data: Measured potencies and affinities stand elsewhere.

Sequence of Sialic acid-binding Ig-like lectin 9 (Homo sapiens) (Q9Y336 whole entry): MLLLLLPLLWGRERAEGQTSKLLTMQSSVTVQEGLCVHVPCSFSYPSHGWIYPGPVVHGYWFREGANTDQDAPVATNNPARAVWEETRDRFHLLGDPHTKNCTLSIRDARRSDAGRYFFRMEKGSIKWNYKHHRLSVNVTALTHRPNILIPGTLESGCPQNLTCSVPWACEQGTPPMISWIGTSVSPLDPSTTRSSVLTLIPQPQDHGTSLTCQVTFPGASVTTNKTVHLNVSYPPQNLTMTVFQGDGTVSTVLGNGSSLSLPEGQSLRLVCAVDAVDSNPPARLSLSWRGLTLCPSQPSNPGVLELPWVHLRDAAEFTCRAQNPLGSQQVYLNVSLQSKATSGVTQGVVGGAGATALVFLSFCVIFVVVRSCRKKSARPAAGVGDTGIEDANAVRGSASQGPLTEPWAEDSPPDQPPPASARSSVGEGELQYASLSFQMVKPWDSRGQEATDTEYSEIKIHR
Sequence of Protein translocase subunit SecA (Escherichia coli (strain K12)) (P10408 whole entry): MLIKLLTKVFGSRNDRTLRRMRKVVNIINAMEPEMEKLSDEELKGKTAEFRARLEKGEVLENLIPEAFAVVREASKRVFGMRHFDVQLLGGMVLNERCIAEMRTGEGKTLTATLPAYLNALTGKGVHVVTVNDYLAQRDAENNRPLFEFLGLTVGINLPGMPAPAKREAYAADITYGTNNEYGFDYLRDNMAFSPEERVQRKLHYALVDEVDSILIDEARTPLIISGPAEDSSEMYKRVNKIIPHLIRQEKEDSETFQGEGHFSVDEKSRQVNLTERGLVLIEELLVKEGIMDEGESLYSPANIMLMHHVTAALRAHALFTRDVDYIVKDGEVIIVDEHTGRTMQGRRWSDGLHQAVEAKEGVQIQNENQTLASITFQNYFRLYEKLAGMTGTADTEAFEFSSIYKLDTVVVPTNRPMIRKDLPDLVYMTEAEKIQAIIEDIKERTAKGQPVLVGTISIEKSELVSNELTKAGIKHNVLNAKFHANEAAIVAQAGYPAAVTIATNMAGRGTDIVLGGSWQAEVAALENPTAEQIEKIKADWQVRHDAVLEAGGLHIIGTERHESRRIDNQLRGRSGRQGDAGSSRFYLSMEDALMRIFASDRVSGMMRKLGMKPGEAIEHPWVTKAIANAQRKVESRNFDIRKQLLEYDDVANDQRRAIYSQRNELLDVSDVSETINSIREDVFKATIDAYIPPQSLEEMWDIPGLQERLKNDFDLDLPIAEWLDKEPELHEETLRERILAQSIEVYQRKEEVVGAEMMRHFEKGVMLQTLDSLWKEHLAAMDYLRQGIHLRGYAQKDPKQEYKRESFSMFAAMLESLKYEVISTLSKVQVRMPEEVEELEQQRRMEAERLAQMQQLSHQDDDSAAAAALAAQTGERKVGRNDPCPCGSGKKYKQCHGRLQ
Sequence of Chromo domain-containing protein 1 (Saccharomyces cerevisiae (strain ATCC 204508 / S288c) (Baker's yeast)) (P32657 whole entry, the tested form may be a part): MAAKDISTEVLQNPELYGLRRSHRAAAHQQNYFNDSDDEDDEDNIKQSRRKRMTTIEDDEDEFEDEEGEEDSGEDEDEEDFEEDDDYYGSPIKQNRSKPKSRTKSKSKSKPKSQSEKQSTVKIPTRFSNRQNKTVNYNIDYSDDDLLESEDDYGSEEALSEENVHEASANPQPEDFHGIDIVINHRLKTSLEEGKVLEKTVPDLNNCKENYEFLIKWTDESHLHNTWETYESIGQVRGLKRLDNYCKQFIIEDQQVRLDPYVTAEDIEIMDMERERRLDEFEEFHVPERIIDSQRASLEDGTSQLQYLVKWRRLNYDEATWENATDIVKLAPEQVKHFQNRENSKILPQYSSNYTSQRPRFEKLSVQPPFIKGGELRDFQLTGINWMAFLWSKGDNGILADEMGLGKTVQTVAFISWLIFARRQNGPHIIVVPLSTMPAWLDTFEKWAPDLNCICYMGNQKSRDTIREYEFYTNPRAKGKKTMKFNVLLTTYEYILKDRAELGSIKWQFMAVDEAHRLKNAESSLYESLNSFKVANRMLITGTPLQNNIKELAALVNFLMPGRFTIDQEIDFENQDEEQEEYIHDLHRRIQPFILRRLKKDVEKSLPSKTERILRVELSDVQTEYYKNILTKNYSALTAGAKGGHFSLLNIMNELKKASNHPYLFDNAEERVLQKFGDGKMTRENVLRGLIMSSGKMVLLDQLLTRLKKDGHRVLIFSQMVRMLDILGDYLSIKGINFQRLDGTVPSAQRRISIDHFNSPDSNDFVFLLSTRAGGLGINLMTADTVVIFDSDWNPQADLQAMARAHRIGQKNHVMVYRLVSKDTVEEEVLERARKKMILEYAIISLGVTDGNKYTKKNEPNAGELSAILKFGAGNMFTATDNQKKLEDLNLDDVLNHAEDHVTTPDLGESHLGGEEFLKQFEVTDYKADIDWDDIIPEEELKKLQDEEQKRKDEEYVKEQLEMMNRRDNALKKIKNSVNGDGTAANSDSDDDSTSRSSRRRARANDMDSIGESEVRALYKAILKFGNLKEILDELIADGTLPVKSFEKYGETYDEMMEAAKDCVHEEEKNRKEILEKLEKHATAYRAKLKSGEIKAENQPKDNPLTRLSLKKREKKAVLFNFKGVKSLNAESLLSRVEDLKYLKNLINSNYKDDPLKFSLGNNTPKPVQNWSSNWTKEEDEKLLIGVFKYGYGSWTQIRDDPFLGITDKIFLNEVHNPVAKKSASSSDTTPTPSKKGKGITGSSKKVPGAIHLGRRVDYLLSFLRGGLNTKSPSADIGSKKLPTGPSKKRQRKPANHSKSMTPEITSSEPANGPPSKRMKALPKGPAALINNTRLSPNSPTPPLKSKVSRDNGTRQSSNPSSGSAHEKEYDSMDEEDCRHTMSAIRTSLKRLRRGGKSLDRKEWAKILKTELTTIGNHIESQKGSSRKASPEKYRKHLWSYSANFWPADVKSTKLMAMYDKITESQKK

Consider `COc1ccc(C(=O)N2C[C@@H](C(=O)O)[C@H](c3ccccc3C)C2)c(O)c1`, for which the Percent Effect was -5.13% in test [1]; 5.41% in [2]; -4.36% in [3]; 32% in [4]; 1.86% in [5]; 4.87% in test [6] (30 µM). Moreover, the Percent Effect in test [6] (33.3 µM) was -0.248%; in [7] it was 9.53%; in test [8] it was -12.1%; in test [9] it was 6.45%; in [10], 16.1%; in [11], -2.87%.
For `Cn1cc(CC2CCN(C(=O)NCCc3cccc(O)c3)C2)cn1` (stereo not given), the Percent Effect was -1.93% in test [1]; 0% in test [2]; 11.8% in test [3]; 1.28% in test [4]; -3.8% in test [5]; 5.95% in test [6] (30 µM). Further, the Percent Effect in test [6] (33.3 µM) is -2.37%; in test [7], 11%; in test [8], -12%; in test [9], 5.32%; in test [10], 7.79%; in [11], -2.6%.
Turning to `CCC(CO)NC(=O)c1ccc2ccc(N(C)CC3CC3)n2c1` (stereo not given), the PXC50 in test [12] (MAX_EFFECT 27.99295775) and in test [12] (MAX_EFFECT 39.42992874) was under 4 each time. For the same compound, the Percent Effect came to 3.49% in [1]; 3.9% in test [2]; 0.399% in test [4]; 3.56% in test [5]; 0.457% in test [6] (33.3 µM); 15.2% in [7]. Besides, the Percent Effect was 8.81% in [8], 12.6% in test [9], 15% in test [10] and -3.69% in test [11].
As for `CC1CCN(S(=O)(=O)c2cccn(CC(=O)N3CCOCC3)c2=O)CC1`, the Percent Effect in test [1] was -2.79%; in [2] it was 9.33%; in [3] it was 5.14%; in test [4], 0.129%; in [5], -4.91%; in test [6] (30 µM), 3.78%. Besides, the Percent Effect in [6] (33.3 µM) is -3.7%; in test [7], 7.02%; in [8] it was 0.032%; in test [9], 1.06%; in [10], 2.56%; in test [11] it was -7.85%.
On to `CCCN1CCC(NC(=O)c2ccc(F)cc2I)CC1`, for which the Percent Effect in test [1] was -2.2%; in [2] it was 18.1%; in test [3], -6.61%; in test [4], 17.7%; in [5], 2.23%; in [6] (30 µM), 5.95%. Also, the Percent Effect in test [6] (33.3 µM) is 24.3%; in [7] it was 12.5%; in test [8], -17.1%; in test [9], 8.42%; in [10], 15.4%; in test [11], -5.41%.
